The values below come from PubChem BioAssay (EPA / NIEHS).

Records with an inconclusive call do not appear. The source made the active and inactive calls. Rule for the calls: active = hit-call score of the fitted dose curve at least 0.9, where 1 is the maximum; inconclusive = response in the unintended direction; inactive = score below 0.9.

Broadly, the AC50 is the concentration giving half of the maximal activity seen.

Assay [1] has as its target Sodium channel protein type 1 subunit alpha (Rattus norvegicus) (UniProt P04774). As to the kind of experiment: NVS_IC_rNaCh_site2: NovaScreen (NVS) Ion Channel Assay for rat Sodium Channel, Site 2 (NaCh) (AID 2283322).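 Note: hit means loss of radioligand binding signal relative to DMSO so AC50 marks displacement.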 In outline: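 Initial duplicate single-point testing at 25 uM, followed by concentration-response runs for actives. Binding of radioligand to rat forebrain membranes quantified after 1 h via filter-based radiodetection.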

For assay [2], the target named is bovine Estrogen Receptor (ER), ESR1 (gene 407238) (UniProt P49884). As to the kind of experiment: NVS_NR_bER: NovaScreen (NVS) Nuclear Receptor Binding Assay for bovine Estrogen Receptor (ER) (AID 2283345).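 Note: actives lower the bound radioligand count which means they displace the ER ligand.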 In outline: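 Cell-free radioligand binding with receptor from bovine uterine membranes, read by scintillation counting 18 h after dosing. Loss of specific binding was scored against DMSO; primary screen at 25 uM in duplicate, actives then run as concentration series.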

The target of assay [3] is human Peripheral-type Benzodiazepine Receptor (PBR), TSPO (gene 706) (UniProt P30536). In words: NVS_MP_hPBR: NovaScreen (NVS) Membrane Protein Assay for human Peripheral-type Benzodiazepine Receptor (PBR) (AID 2283331).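 Note: hits reduce radioligand binding relative to DMSO baseline.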 In outline:
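Cell-free radioligand displacement, human colonic membranes, 1 h exposure. Filter radiodetection read-out. Single-concentration duplicates (25 uM), then concentration-response for actives; DMSO negative control.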

Assay [4] concerns the target rat Thyrotropin Releasing Hormone Receptor (TRH), Trhr (gene 25570) (UniProt Q01717). As to the kind of experiment: NVS_GPCR_rTRH: NovaScreen (NVS) G Protein-Coupled Receptor Assay for rat Thyrotropin Releasing Hormone Receptor (TRH) (AID 2283329).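 Note: hit means lower bound tracer signal versus DMSO baseline.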 In outline:
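Cell-free radioligand binding on rat forebrain membranes; bound tracer measured by filter-based scintillation counting 4 hours after dosing. Loss of signal versus DMSO baseline indicates displacement; primary screen at 25 uM in duplicate, actives then run in concentration series.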

The target in assay [5] is rat Peripheral-type Benzodiazepine Receptor (PBR), Tspo (gene 24230) (UniProt P16257). As to the kind of experiment: NVS_MP_rPBR: NovaScreen (NVS) Membrane Protein Assay for rat Peripheral-type Benzodiazepine Receptor (PBR) (AID 2283335). In outline: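 Competitive displacement of specific radioligand from rat kidney membrane PBR, read by filtration and scintillation after 1 h. Compounds first tested at 25 uM in duplicate, then in concentration series; signal loss relative to DMSO.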

Assay [6] addresses rat Neonicotinoid receptor (NNR), Chrna7 (gene 25302) (UniProt Q05941). In words: NVS_LGIC_rNNR_BungSens: NovaScreen (NVS) Ligand-Gated Ion Channel Assay for rat Neonicotinoid receptor (NNR) (AID 2283315). In outline: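 Rat cortical membrane preparation incubated 2.5 h with tritiated or iodinated radioligand and test chemical. Bound radioactivity was filtered and counted by scintillation, and displacement was analysed against DMSO.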

Chain of rat Thyrotropin Releasing Hormone Receptor (TRH), Trhr (gene 25570) (Q01717 whole entry, looked up): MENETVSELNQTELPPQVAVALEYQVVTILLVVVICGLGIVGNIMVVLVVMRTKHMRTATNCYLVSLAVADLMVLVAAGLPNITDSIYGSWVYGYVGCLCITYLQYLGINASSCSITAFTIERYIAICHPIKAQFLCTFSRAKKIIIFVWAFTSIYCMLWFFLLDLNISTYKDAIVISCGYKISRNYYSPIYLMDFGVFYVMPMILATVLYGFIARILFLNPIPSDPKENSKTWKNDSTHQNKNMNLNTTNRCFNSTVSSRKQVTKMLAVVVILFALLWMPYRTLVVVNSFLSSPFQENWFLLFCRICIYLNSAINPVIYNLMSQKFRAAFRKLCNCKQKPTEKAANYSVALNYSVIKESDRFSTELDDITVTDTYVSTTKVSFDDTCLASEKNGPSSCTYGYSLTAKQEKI
Chain of bovine Estrogen Receptor (ER), ESR1 (gene 407238) (P49884 whole entry, looked up): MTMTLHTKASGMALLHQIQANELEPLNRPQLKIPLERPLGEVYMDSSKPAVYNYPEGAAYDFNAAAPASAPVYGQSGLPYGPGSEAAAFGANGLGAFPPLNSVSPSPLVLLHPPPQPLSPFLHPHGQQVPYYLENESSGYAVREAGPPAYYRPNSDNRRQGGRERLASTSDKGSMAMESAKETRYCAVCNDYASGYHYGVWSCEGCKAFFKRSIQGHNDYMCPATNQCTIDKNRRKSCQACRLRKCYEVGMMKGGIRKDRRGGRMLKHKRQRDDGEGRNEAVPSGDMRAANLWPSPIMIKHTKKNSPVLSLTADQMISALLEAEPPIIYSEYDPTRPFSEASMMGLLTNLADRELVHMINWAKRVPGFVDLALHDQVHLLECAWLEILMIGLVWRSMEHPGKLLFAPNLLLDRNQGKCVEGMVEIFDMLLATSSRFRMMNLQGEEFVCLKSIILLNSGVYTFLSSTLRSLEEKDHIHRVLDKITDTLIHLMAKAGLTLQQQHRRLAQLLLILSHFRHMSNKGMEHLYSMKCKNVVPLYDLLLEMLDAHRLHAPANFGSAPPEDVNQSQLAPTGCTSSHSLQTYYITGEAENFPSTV
Chain of human Peripheral-type Benzodiazepine Receptor (PBR), TSPO (gene 706) (P30536 whole entry, looked up): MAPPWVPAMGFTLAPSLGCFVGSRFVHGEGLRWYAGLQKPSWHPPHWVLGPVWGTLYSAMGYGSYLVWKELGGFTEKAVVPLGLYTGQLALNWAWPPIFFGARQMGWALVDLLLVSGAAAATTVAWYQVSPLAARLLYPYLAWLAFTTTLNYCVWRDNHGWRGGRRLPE
Chain of rat Peripheral-type Benzodiazepine Receptor (PBR), Tspo (gene 24230) (P16257 whole entry, looked up): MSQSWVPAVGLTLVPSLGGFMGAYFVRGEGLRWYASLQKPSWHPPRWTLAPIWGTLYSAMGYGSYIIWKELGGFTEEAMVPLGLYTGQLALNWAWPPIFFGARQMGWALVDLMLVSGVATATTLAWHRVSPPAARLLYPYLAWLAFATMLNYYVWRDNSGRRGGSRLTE
Chain of rat Neonicotinoid receptor (NNR), Chrna7 (gene 25302) (Q05941 whole entry, looked up): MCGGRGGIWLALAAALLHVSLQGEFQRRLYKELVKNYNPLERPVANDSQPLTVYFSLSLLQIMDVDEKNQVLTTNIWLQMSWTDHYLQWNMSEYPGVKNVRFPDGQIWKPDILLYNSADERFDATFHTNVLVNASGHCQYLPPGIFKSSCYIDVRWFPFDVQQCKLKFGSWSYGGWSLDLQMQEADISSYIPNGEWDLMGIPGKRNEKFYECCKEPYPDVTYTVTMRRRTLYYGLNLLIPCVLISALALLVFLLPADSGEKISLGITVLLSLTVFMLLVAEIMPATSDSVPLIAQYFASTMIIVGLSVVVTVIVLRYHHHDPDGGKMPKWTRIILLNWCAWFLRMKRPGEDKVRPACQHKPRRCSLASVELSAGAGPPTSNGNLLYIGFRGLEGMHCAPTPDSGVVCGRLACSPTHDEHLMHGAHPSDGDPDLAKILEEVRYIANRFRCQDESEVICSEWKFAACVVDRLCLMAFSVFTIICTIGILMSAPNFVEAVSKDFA

With `COc1ccccc1C=O`, the compound was classed as inactive in assay [1].

For `Cc1cc(O)c(C(C)(C)C)cc1C(C)(C)C`, the call in assay [2] was inactive. Consider `CCCCCCCCCc1ccc(OCCO)cc1`, for which the half-maximal activity concentration (AC50) in assay [3] is 2.84 µM (active). The call in assay [2] was inactive.

Regarding `COCCOCCC[Si](C)(O[Si](C)(C)C)O[Si](C)(C)C`, the outcome in assay [4] was inactive. With `Cc1ccc([N+](=O)[O-])c(C)c1`, in assay [4], the compound was called inactive.

As for `CCCCCCCC/C=C\CCCCCCCC(=O)N(C)CC(=O)O`, the compound was called inactive in assay [3], in assay [5] and in assay [2].

Turning to `CCCCCCCC/C=C\CCCCCCCC(=O)OCC(O)CO` (stereo not given), the compound was classed as inactive in assay [4]. The concentration at half-maximal activity (AC50) in assay [3] is 25 µM (active). As for `CC(C)(C)c1cc(Cc2cc(C(C)(C)C)c(O)c(C(C)(C)C)c2)cc(C(C)(C)C)c1O`, in assay [4], the call was inactive.

As for `CCCCCCCCCCCCC[N+](C)(C)Cc1ccccc1`, the AC50 in assay [3] was 25.5 µM (active). In assay [2], the compound was called inactive.

Take `O=c1cccc[nH]1`: the result in assay [6] was inactive.
